Measured values taken from PubChem BioAssay (Tox21).
Records with an inconclusive call do not appear. Active and inactive are the calls of the source. Calls come from the whole dose curve; as a rule, active = well fitted curve in the direction sought with a large enough effect in the repeat runs; inconclusive = weak or mixed curves; inactive = no such curve, though single readings can be large; an effect the other way counts as inactive or inconclusive.

Legend:
[1] = qHTS RealTime-Glo MT Cell Viability Assay in HEK293 cells - 0 hour (AID 1224880); note: top concentration of the series differs between compounds; nearly all actives have a fitted effect of over 45% in size
Method in brief: (§1)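 Luminescence readout at each listed time point; HEK293, 600 cells/well, RealTime-Glo MT reagent added with cells; compounds pinned (23 nL in DMSO) after 5 h at 37 C; continuous culture at 37 C.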

[2] = A CellTox Green Cytotoxicity Assay to monitor cytotoxicity in HEK293 cells - 32 hour (AID 1224881); note: nearly all actives have a fitted effect of over 40% in size
Method in brief: (§2)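 Read-out: fluorescence of a cell-impermeant cyanine dye staining DNA of dead cells, proportional to cytotoxicity. HEK293, 600 cells/well with reagent, compound (23 nL DMSO) added after 5 h; reads at 0, 8, 16, 24, 32, 40 h.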

[3] = A CellTox Green Cytotoxicity Assay to monitor cytotoxicity in HepG2 cells - 0 hour (AID 1224882); note: nearly all actives have a fitted effect of over 35% in size
Method in brief: (§3)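 HepG2, 600 cells/well premixed w/ CellTox Green; 5 h settle, 37 C/5% CO2; pintool cpd add (DMSO); 37 C, 40 h; fluorescence read at 0, 8, 16, 24, 32, 40 h.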

[4] = A CellTox Green Cytotoxicity Assay to monitor cytotoxicity in HepG2 cells - 32 hour (AID 1224883); note: nearly all actives have a fitted effect of over 50% in size
Method in brief: as §3

[5] = A CellTox Green Cytotoxicity Assay to monitor cytotoxicity in HEK293 cells - 8 hour (AID 1224884); note: nearly all actives have a fitted effect of over 35% in size
Method in brief: as §2

[6] = qHTS RealTime-Glo MT Cell Viability Assay in HepG2 cells - 16 hour (AID 1224885); note: nearly all actives have a fitted effect of over 50% in size
Method in brief: (§4)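 HepG2 cells (600/well) were dispensed with RealTime-Glo reagents, incubated 5 h at 37 °C, then treated with compounds in DMSO for up to 40 h. Nonlytic NanoLuc luminescence reflecting viable cells was read at each stated time point.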

[7] = qHTS RealTime-Glo MT Cell Viability Assay in HEK293 cells - 24 hour (AID 1224886); note: top concentration of the series differs between compounds; nearly all actives have a fitted effect of over 50% in size
Method in brief: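 HEK293 cells seeded with NanoLuc/prosubstrate reagent, rested 5 h at 37 C, then dosed and kept at 37 C up to 40 h. Nonlytic real-time luminescence from viable cells read at 0, 8, 16, 24, 32 and 40 h.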

[8] = qHTS RealTime-Glo MT Cell Viability Assay in HEK293 cells - 8 hour (AID 1224887); note: top concentration of the series differs between compounds; nearly all actives have a fitted effect of over 50% in size
Method in brief: as §1

[9] = A CellTox Green Cytotoxicity Assay to monitor cytotoxicity in HEK293 cells - 16 hour (AID 1224888); note: nearly all actives have a fitted effect of over 35% in size
Method in brief: as §2

[10] = qHTS RealTime-Glo MT Cell Viability Assay in HepG2 cells - 0 hour (AID 1224889); note: nearly all actives have a fitted effect of over 50% in size
Method in brief: as §4
% is set by controls: 0 for no effect and ±100 for the full control effect.

BrCCCCCBr
inactive: Potency [1] | Potency [2] | outcome [3] | Potency [4] | Potency [5] | outcome [6] | Potency [7] | Potency [8] | outcome [9] | Potency [10]

CCOC(=O)/C=C/c1ccccc1
inactive: Potency [1] | Potency [2] | outcome [3] | Potency [4] | Potency [5] | outcome [6] | Potency [7] | Potency [8] | outcome [9] | Potency [10]

CC(C)CC(=O)O
inactive: Potency [1] | Potency [2] | outcome [3] | Potency [4] | Potency [5] | outcome [6] | Potency [7] | Potency [8] | outcome [9] | Potency [10]

O=C(OCC(COC(=O)c1cccnc1)(COC(=O)c1cccnc1)COC(=O)c1cccnc1)c1cccnc1
inactive: Potency [1] | Potency [2] | outcome [3] | Potency [4] | Potency [5] | outcome [6] | Potency [7] | Potency [8] | outcome [9] | Potency [10]

COc1ccc2c(c1)C(=O)N(CCc1ccc(S(=O)(=O)NC(=O)NC3CCCCC3)cc1)C(=O)C2(C)C
inactive: Potency [1] | Potency [2] | outcome [3] | Potency [4] | Potency [5] | outcome [6] | Potency [7] | Potency [8] | outcome [9] | Potency [10]

ClCCCl
inactive: Potency [1] | Potency [2] | outcome [3] | Potency [4] | Potency [5] | outcome [6] | Potency [7] | Potency [8] | outcome [9] | Potency [10]

CCOC(=O)c1ncn2c1CN(C)C(=O)c1cc(F)ccc1-2
inactive: Potency [1] | Potency [2] | outcome [3] | Potency [4] | Potency [5] | outcome [6] | Potency [7] | Potency [8] | outcome [9] | Potency [10]

CC(C)c1ccc2cc(C(C)C)ccc2c1
inactive: Potency [1] | Potency [2] | outcome [3] | Potency [4] | Potency [5] | outcome [6] | Potency [7] | Potency [8] | outcome [9] | Potency [10]

C[C@H](N)[C@H](O)c1cccc(O)c1
inactive: Potency [1] | Potency [2] | outcome [3] | Potency [4] | Potency [5] | outcome [6] | Potency [7] | Potency [8] | outcome [9] | Potency [10]

CC(C)CCCCOC(=O)c1ccccc1C(=O)OCCCCC(C)C
inactive: Potency [1] | Potency [2] | outcome [3] | Potency [4] | Potency [5] | outcome [6] | Potency [7] | Potency [8] | outcome [9] | Potency [10]

CC(C)=O
inactive: Potency [1] | Potency [2] | outcome [3] | Potency [4] | Potency [5] | outcome [6] | Potency [7] | Potency [8] | outcome [9] | Potency [10]

OCCCCC(O)CO (configuration not stated)
inactive: Potency [1] | Potency [2] | outcome [3] | Potency [4] | Potency [5] | outcome [6] | Potency [7] | Potency [8] | outcome [9] | Potency [10]

C[C@@H](Oc1ccc(CNC(=O)c2cccnc2Oc2ccc3c(c2)OCO3)c(F)c1)C(=O)O
inactive: Potency [1] | Potency [2] | outcome [3] | Potency [4] | Potency [5] | outcome [6] | Potency [7] | Potency [8] | outcome [9] | Potency [10]

COCCOCCOCCOCCO
inactive: Potency [1] | Potency [2] | outcome [3] | Potency [4] | Potency [5] | outcome [6] | Potency [7] | Potency [8] | outcome [9] | Potency [10]

CCCCCCCCCC(C)=O
inactive: Potency [1] | Potency [2] | outcome [3] | Potency [4] | Potency [5] | outcome [6] | Potency [7] | Potency [8] | outcome [9] | Potency [10]

CN1CCN(CC(=O)N2c3ccccc3C(=O)Nc3cccnc32)CC1
inactive: activity change, negative = cytotoxicity [1] 7.23% [at 6.97 µM] | cytotoxicity increase [2] -2.73% [at 6.97 µM] | cytotoxicity [3] -13.6% [at 6.97 µM] | cytotoxicity increase [4] -13% [at 6.97 µM] | cytotoxicity increase [5] -1.13% [at 6.97 µM] | activity change, negative = cytotoxic [6] 0.498% [at 6.97 µM] | activity change, negative = cytotoxicity [7] 6.44% [at 6.97 µM] | activity change, negative = cytotoxicity [8] 17.8% [at 6.97 µM] | activity change, negative = cytotoxicity [10] 2.23% [at 6.97 µM]

N[C@@H](COP(=O)(O)O)C(=O)O
inactive: activity change, negative = cytotoxicity [1] 12.6% [at 15.8 µM] | cytotoxicity increase [2] -6.18% [at 15.8 µM] | cytotoxicity [3] 0.162% [at 15.8 µM] | cytotoxicity increase [4] -0.733% [at 15.8 µM] | cytotoxicity increase [5] -2.54% [at 15.8 µM] | activity change, negative = cytotoxic [6] 1.13% [at 15.8 µM] | activity change, negative = cytotoxicity [7] 1.75% [at 15.8 µM] | activity change, negative = cytotoxicity [8] 10.1% [at 15.8 µM] | activity change [9] -5.61% [at 15.8 µM] | activity change, negative = cytotoxicity [10] -1.1% [at 15.8 µM]

CCCCOC(=O)c1ccccc1
inactive: Potency [1] | Potency [2] | outcome [3] | Potency [4] | Potency [5] | outcome [6] | Potency [7] | Potency [8] | outcome [9] | Potency [10]

C=C(C)C(=O)OCCNC(C)(C)C
inactive: Potency [1] | Potency [2] | outcome [3] | Potency [4] | Potency [5] | outcome [6] | Potency [7] | Potency [8] | outcome [9] | Potency [10]

C#CC(C)N(C)C(=O)Nc1ccc(Cl)cc1 (configuration not stated)
inactive: Potency [1] | Potency [2] | outcome [3] | Potency [4] | Potency [5] | outcome [6] | outcome [9] | Potency [10]

OC[C@H](Cc1cccc(O)c1)[C@H](CO)Cc1cccc(O)c1
inactive: Potency [1] | Potency [2] | outcome [3] | Potency [4] | Potency [5] | outcome [6] | Potency [7] | Potency [8] | outcome [9] | Potency [10]

CCCCCCOC(=O)CC
inactive: Potency [1] | Potency [2] | outcome [3] | Potency [4] | Potency [5] | outcome [6] | Potency [7] | Potency [8] | outcome [9] | Potency [10]
